# PubChem BioAssay (Tox21)
# “And” between values parts separate entries of the source, which are not always exact repeats. Equal values may be shown once. Results filed as inconclusive are left out. Where a call stands in place of a potency, no number is given. More than one record can exist for a structure, and the calls need not agree. The source made the active and inactive calls. Calls come from the whole dose curve.
# Tested on: not listed separately
# Assay: qHTS assay to identify small molecule agonists of the AP-1 signaling pathway (AID 1159526)
# Details: ME-180 (cervical carcinoma) AP-1-bla reporter, beta-lactamase FRET ratio, 5 h; series mostly up to 76.8 µM
row,SMILES,Potency
1,COCCOCCOCCO,inactive
2,c1ccc2c(c1)ccc1ncccc12,inactive
3,Cc1ccc(C(C)(C)C)cc1,inactive
4,CCCCCCCCCCCCO,inactive
5,c1ccc2cc3ccccc3cc2c1,inactive
6,CCO[Si](CCCNC(N)=O)(OCC)OCC,inactive
7,Cc1ccc(S(=O)(=O)NCl)cc1,inactive
8,CCC/C=C/C=O,inactive
9,Cc1ccc(N)c([N+](=O)[O-])c1,inactive
10,CC(C)(Oc1ccc(Cl)cc1)C(=O)O,inactive
11,CC/C=C\C/C=C\C/C=C\CCCCCCCC(=O)O,inactive
12,CNC[C@H](O)c1ccc(O)c(O)c1,inactive
13,C1COCCN1,inactive
14,Brc1nc2ccccc2s1,inactive
15,CN(C)/N=N/c1nc[nH]c1C(N)=O,inactive
16,Cc1ccc(C)c(O)c1,inactive
17,CCCCCCOCCOCCO,inactive
18,COC(=O)c1ccc(C)cc1,inactive
19,COc1cc([C@H]2Oc3cc([C@H]4Oc5cc(O)cc(O)c5C(=O)[C@@H]4O)ccc3O[C@@H]2CO)ccc1O,inactive
20,NCCOCCO,inactive

row,SMILES,Potency
1,C[C@]12C=CC(=O)C=C1CC[C@H]1[C@@H]3C[C@@H](O)[C@](O)(C(=O)CO)[C@@]3(C)C[C@H](O)[C@@]12F,inactive
2,O=S1(=O)CCCO1,inactive
3,CC(=O)Nc1ccc2c(c1)Cc1cc(NC(C)=O)ccc1-2,inactive
4,COc1ccc(C(=O)c2ccccc2O)c(O)c1,inactive
5,CCCCCCC(C)O (centres undefined),inactive
6,CC1(C)C(C=C(Cl)Cl)C1C(=O)OCc1cccc(Oc2ccccc2)c1 (centres undefined),inactive
7,Nc1ccc(O)c(N)c1,inactive
8,c1ccc2ncccc2c1,inactive
9,NC[C@H](O)c1ccc(O)c(O)c1,inactive
10,OC[C@@H](O)[C@@H](O[C@@H]1O[C@H](CO)[C@H](O)[C@H](O)[C@H]1O)[C@H](O)[C@@H](O)CO,inactive
11,C=C[C@@]1(C)CC(=O)[C@]2(O)[C@@]3(C)[C@@H](O)CCC(C)(C)[C@@H]3[C@H](O)[C@H](OC(C)=O)[C@@]2(C)O1,inactive
12,Cc1ccc([N+](=O)[O-])c(C)c1,inactive
13,Clc1ccc(Sc2cc(Cl)c(Cl)cc2Cl)cc1,inactive
14,Nc1cc(Cl)c(N)c(Cl)c1,inactive
15,O=C(O)CCCC(=O)O,inactive
16,c1ccc2c(c1)ccc1cc3c(ccc4ccccc43)cc12,inactive
17,COC(=O)C(C)Oc1ccc(Oc2ncc(C(F)(F)F)cc2Cl)cc1 (centres undefined),inactive
18,C=CC(=O)OCCCC,inactive
19,CCC(=O)O[C@H]1[C@H](O[C@@H]2[C@@H](C)[C@H](O[C@H]3C[C@@](C)(OC)[C@@H](O)[C@H](C)O3)[C@@H](C)C(=O)O[C@H](CC)[C@@](C)(O)[C@H](O)[C@@H](C)C(=O)[C@H](C)C[C@@]2(C)O)O[C@H](C)C[C@@H]1N(C)C,inactive

# Biological target: Retinoic acid receptor RXR-alpha (Homo sapiens) (UniProt P19793)
# Assay: qHTS assay to identify small molecule agonists of the RXR signaling pathway (AID 1159527); note: nearly all actives have a fitted effect of over 35% in size; note: potency is the fitted concentration of half-maximal effect
# Details: HEK293T RXRa-UAS-bla, beta-lactamase ratio, 16 h; series mostly up to 76.8 µM
# Summary of the method: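 Compounds in DMSO were added to RXR-alpha-UAS-bla HEK 293T cells kept in 2% charcoal-stripped serum, and incubated 16 hr at 37 C with 5% CO2. Reporter signal came from a 2 hr B/G FRET substrate step.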
# Chain of Retinoic acid receptor RXR-alpha (Homo sapiens) (P19793 whole entry, looked up): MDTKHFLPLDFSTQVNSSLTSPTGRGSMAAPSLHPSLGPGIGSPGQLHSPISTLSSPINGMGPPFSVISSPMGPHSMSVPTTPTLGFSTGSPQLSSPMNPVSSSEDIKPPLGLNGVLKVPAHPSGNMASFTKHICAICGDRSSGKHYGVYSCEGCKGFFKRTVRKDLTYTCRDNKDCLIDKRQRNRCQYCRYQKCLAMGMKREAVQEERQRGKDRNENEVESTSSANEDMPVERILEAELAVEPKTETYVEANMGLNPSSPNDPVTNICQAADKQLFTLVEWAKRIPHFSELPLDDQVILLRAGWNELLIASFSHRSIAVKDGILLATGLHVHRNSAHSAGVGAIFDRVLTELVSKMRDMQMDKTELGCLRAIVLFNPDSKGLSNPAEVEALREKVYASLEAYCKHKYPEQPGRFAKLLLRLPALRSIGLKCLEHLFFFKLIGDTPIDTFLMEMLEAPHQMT
row,SMILES,Potency
1,COCCOCCOCCO,inactive
2,Cc1ccc(C(C)(C)C)cc1,inactive
3,c1ccc2cc3ccccc3cc2c1,inactive
4,CCO[Si](CCCNC(N)=O)(OCC)OCC,inactive
5,Cc1ccc(S(=O)(=O)NCl)cc1,inactive
6,CCC/C=C/C=O,inactive
7,Cc1ccc(N)c([N+](=O)[O-])c1,inactive
8,CC(C)(Oc1ccc(Cl)cc1)C(=O)O,inactive
9,CNC[C@H](O)c1ccc(O)c(O)c1,inactive
10,C1COCCN1,inactive
11,Brc1nc2ccccc2s1,inactive
12,CN(C)/N=N/c1nc[nH]c1C(N)=O,inactive
13,Cc1ccc(C)c(O)c1,inactive
14,CCCCCCOCCOCCO,inactive and 43.6 µM (active)
15,COC(=O)c1ccc(C)cc1,inactive
16,COc1cc([C@H]2Oc3cc([C@H]4Oc5cc(O)cc(O)c5C(=O)[C@@H]4O)ccc3O[C@@H]2CO)ccc1O,inactive
17,NCCOCCO,inactive
18,C[C@]12C=CC(=O)C=C1CC[C@H]1[C@@H]3C[C@@H](O)[C@](O)(C(=O)CO)[C@@]3(C)C[C@H](O)[C@@]12F,inactive

row,SMILES,Potency
1,O=S1(=O)CCCO1,inactive
2,CC(=O)Nc1ccc2c(c1)Cc1cc(NC(C)=O)ccc1-2,inactive
3,COc1ccc(C(=O)c2ccccc2O)c(O)c1,inactive
4,CCCCCCC(C)O (centres undefined),17.7 µM (active) and inactive
5,CC1(C)C(C=C(Cl)Cl)C1C(=O)OCc1cccc(Oc2ccccc2)c1 (centres undefined),inactive
6,Nc1ccc(O)c(N)c1,inactive
7,c1ccc2ncccc2c1,inactive
8,NC[C@H](O)c1ccc(O)c(O)c1,inactive
9,OC[C@@H](O)[C@@H](O[C@@H]1O[C@H](CO)[C@H](O)[C@H](O)[C@H]1O)[C@H](O)[C@@H](O)CO,inactive
10,C=C[C@@]1(C)CC(=O)[C@]2(O)[C@@]3(C)[C@@H](O)CCC(C)(C)[C@@H]3[C@H](O)[C@H](OC(C)=O)[C@@]2(C)O1,12.3 µM (active)
11,Cc1ccc([N+](=O)[O-])c(C)c1,inactive
12,Clc1ccc(Sc2cc(Cl)c(Cl)cc2Cl)cc1,inactive
13,Nc1cc(Cl)c(N)c(Cl)c1,inactive
14,O=C(O)CCCC(=O)O,inactive
15,c1ccc2c(c1)ccc1cc3c(ccc4ccccc43)cc12,inactive
16,C=CC(=O)OCCCC,inactive
17,CCC(=O)O[C@H]1[C@H](O[C@@H]2[C@@H](C)[C@H](O[C@H]3C[C@@](C)(OC)[C@@H](O)[C@H](C)O3)[C@@H](C)C(=O)O[C@H](CC)[C@@](C)(O)[C@H](O)[C@@H](C)C(=O)[C@H](C)C[C@@]2(C)O)O[C@H](C)C[C@@H]1N(C)C,inactive
